Test results: PubChem BioAssay (Tox21)
Records with an inconclusive call do not appear. The source made the active and inactive calls. Unless noted, calls follow the shape of the dose curve; as a rule, active = well fitted curve in the direction sought with a large enough effect in the repeat runs; inconclusive = weak or mixed curves; inactive = no such curve, though single readings can be large; an effect the other way counts as inactive or inconclusive.

Experiments:
[1] = A CellTox Green Cytotoxicity Assay to monitor cytotoxicity in HepG2 cells - 8 hour (AID 1224890); also: nearly all actives have a fitted effect of over 45% in size
Outline: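 Cells and non-lytic dye reagent are dispensed together (600 HepG2 cells/well) and incubated 5 h before DMSO compound transfer. Kinetic fluorescence is then recorded in the same wells during 40 h at 37 C.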

[2] = qHTS assay to identify small molecule antagonists of the estrogen receptor alpha (ER-alpha) signaling pathway using the BG1 cell line in the presence of 0.1 nM 17-beta-estradiol - cell viability counter screen (AID 1259241); also: nearly all actives have a fitted effect of over 40% in size
Outline: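 The cell line endogenously expresses full-length ER-alpha and carries four EREs driving luciferase. Cells are cultured 5 days hormone-free, treated 22 hr with compounds and 0.1 nM estradiol, then viability is read by fluorescence.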

[3] = qHTS assay to identify small molecule antagonists of the androgen receptor (AR) signaling pathway using the MDA cell line in the presence of 0.5 nM R1881 - cell viability counter screen (AID 1259242); also: nearly all actives have a fitted effect of over 45% in size
Outline: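 Steps: plate MDA-kb2 cells, rest 5 hr at 37C without CO2; pin in compounds in DMSO; add R1881 to 0.5 nM final; incubate 16 hr; add CellTiter-Fluor, 30 min; read fluorescence.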

[4] = biological target: Androgen receptor (Homo sapiens) (UniProt P10275); test: qHTS assay to identify small molecule antagonists of the androgen receptor (AR) signaling pathway using the MDA cell line in the presence of 0.5 nM R1881 (AID 1259243); also: nearly all actives have a fitted effect of over 50% in size
Outline: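 Stably transfected MDA-kb2 cells express luciferase from an MMTV promoter bearing both AR and GR response elements. Compounds plus 0.5 nM R1881 (final) were incubated 16 hr at 37C without CO2, then luminescence measured.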

[5] = biological target: Estrogen receptor (Homo sapiens) (UniProt P03372); test: qHTS assay to identify small molecule antagonists of the estrogen receptor alpha (ER-alpha) signaling pathway using the BG1 cell line in the presence of 0.1 nM 17-beta-estradiol (AID 1259244); also: nearly all actives have a fitted effect of over 50% in size
Outline: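 Antagonist mode: compounds in DMSO are pinned onto VM7Luc4E2 reporter cells, 0.1 nM final 17beta-estradiol is added, and after 22 h at 37C luciferase luminescence is measured with ONE-Glo.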

[6] = qHTS assay to identify small molecule HDAC inhibitors (AID 1259364);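 also: wild-type HCT-116 cells with endogenous class I/II HDAC activity; top concentration of the series differs between compounds; nearly all actives have a fitted effect of over 45% in size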
Outline: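 Cells (HCT-116, wild type) are seeded at 1,500 per well, incubated overnight, treated with compound in DMSO for 2 hr, then developed with HDAC-Glo I/II reagent for 30 min at room temperature.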

[7] = qHTS assay to identify small molecule HDAC inhibitors - cell viability counter screen (AID 1259365); also: series mostly up to about 92 µM; nearly all actives have a fitted effect of over 50% in size
Outline: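 Viability readout: CellTiter-Glo luminescence. Wild-type HCT-116 cells, 2hr compound treatment following overnight attachment at 37 C.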

[8] = qHTS assay to identify small molecule agonists of the sonic hedgehog signaling (Shh) pathway (AID 1259368; calls by dose curve;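 also: NIH/3T3-derived 3T3Gli1-Luc cells carrying a stable Gli1-driven firefly luciferase reporter; series mostly up to about 92 µM; nearly all actives have a fitted effect of over 15% in size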)
Outline: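 Cells of a mouse NIH/3T3 clone stably expressing luciferase under the Gli1 transcriptional response element are exposed to test chemicals for 24 hr at 37 C. Pathway activation is detected as a rise in luminescence.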

[9] = qHTS assay to identify small molecule antagonists of the sonic hedgehog signaling (Shh) pathway (AID 1259369; calls by dose curve; also: nearly all actives have a fitted effect of over 45% in size)
Outline: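 Cells are plated and held 4hr at 37 C, compounds (DMSO) are pinned in, conditioned medium is added to stimulate the pathway, and after 24hr luciferase reagent is added for 30min before luminescence is read.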

[10] = biological target: Estrogen receptor beta (Homo sapiens) (UniProt Q92731); test: qHTS assay to identify small molecule agonists of the estrogen receptor beta (ER-beta) signaling pathway (AID 1259377; active = well fitted activation curve with a large enough effect in the signal ratio in the repeat runs, not every such curve was filed as active; the % refers to the signal ratio)
Outline: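 A UAS-controlled beta-lactamase reporter in ER-beta-UAS-bla HEK293T cells reports receptor activation. Compounds act for 16 hr at 37C in 2% charcoal-stripped serum, and a FRET substrate is read by fluorescence after 2 hours.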

[11] = biological target: Estrogen receptor beta (Homo sapiens) (UniProt Q92731); test: qHTS assay to identify small molecule antagonists of the estrogen receptor beta (ER-beta) signaling pathway (AID 1259378; active = well fitted inhibition curve with a large enough effect in the signal ratio in the repeat runs, not every such curve was filed as active; the % refers to the signal ratio)
Outline: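 Antagonist mode: compounds added to beta-lactamase reporter HEK293T ER-beta-UAS cells stimulated with E2 (1nM final), 16 hr at 37C. LiveBLAzer B/G FRET substrate, 2 hours room temperature, fluorescence read-out.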

[12] = qHTS assay to identify small molecule agonists of the androgen receptor (AR) signaling pathway in the presence of an antagonist - cell viability counter screen (AID 1259379);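 also: MDA-kb2 human breast cancer cells carrying an MMTV luciferase reporter; series mostly up to about 92 µM; nearly all actives have a fitted effect of over 25% in size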
Outline: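 Cytotoxicity is assessed by CellTiter-Fluor in MDA-kb2 cells carrying an MMTV-driven luciferase reporter. Cells receive 3.0uM nilutamide plus compounds at 15 concentrations and incubate 16 hr at 37C without CO2 before fluorescence reading.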

[13] = biological target: Androgen receptor (Homo sapiens) (UniProt P10275); test: qHTS assay to identify small molecule agonists of the androgen receptor (AR) signaling pathway in the presence of an antagonist (AID 1259381; calls by dose curve; also: nearly all actives have a fitted effect of over 15% in size)
Outline: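 Agonist-mode confirmation screen: human MDA-kb2 cells stably expressing luciferase under an MMTV promoter bearing AR and GR response elements, co-treated with 3.0uM nilutamide (final). Luminescence measured after 16hr compound incubation.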

[14] = qHTS assay to identify small molecule antagonists of the estrogen receptor beta (ER-beta) signaling pathway - cell viability counter screen (AID 1259382);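 also: HEK293T cells carrying ER-beta-UAS-bla reporter stimulated with estradiol; series mostly up to about 92 µM; nearly all actives have a fitted effect of over 55% in size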
Outline: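 Cytotoxicity counter screen multiplexed with the beta-lactamase antagonist assay: GripTite HEK293T ER-beta-bla cells were treated 16 hr with test chemicals in the presence of 1nM 17-beta-estradiol, and viability was measured by CellTiter-Glo.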

[15] = biological target: Estrogen receptor (Homo sapiens) (UniProt P03372); test: qHTS assay to identify small molecule agonists of the estrogen receptor alpha (ER-alpha) signaling pathway in the presence of an antagonist (AID 1259383; calls by dose curve; also: top concentration of the series differs between compounds; nearly all actives have a fitted effect of over 15% in size)
Outline: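 Agonist-mode confirmation in the presence of the ER antagonist ICI-182,780 at 10.0nM final. Breast-derived VM7Luc4E2 reporter cells were exposed to compounds for 22hr, and ERE-driven luciferase was quantified by luminescence.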

[16] = qHTS assay to identify small molecule agonists or antagonists of the thyroid stimulating hormone receptor (TSHR) signaling pathway - wild type cell line counter screen (AID 1259384; calls by dose curve)
Outline: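 Counter screen in untransfected Hek293: compounds (15-point titration, triplicate) plus phosphodiesterase inhibitor Ro20-1724 added after 18 h plating; 30 min RT. Intracellular cAMP via competitive d2/cryptate immunoassay, 1 h incubation.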

[17] = qHTS assay to identify small molecule phospholipidosis (PLD) inducers (AID 1259344; active = well fitted curve in the direction sought with a large enough effect; an effect the other way counts as inactive or inconclusive)
Outline: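 Phospholipid accumulation was scored by imaging: fixed, Hoechst-counterstained HepG2 cells stained with LipidTOX Red after 24 h compound exposure at 37 C. Read-outs were pit count and pit intensity per well or per cell, with amiodarone and DMSO controls.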

[18] = qHTS assay to identify small molecule agonists of the sonic hedgehog signaling (Shh) pathway - cell viability counter screen (AID 1259366); also: nearly all actives have a fitted effect of over 50% in size
Outline: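 Viability measured fluorometrically (CellTiter-Fluor, 1hr, 37C) in 3T3 Gli1-Luc reporter cells after 23hr compound exposure within a 24hr incubation at 37C/5% CO2.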

[19] = qHTS assay to identify small molecule antagonists of the sonic hedgehog signaling (Shh) pathway - cell viability counter screen (AID 1259367); also: nearly all actives have a fitted effect of over 55% in size
Outline: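 Viability was read by CellTiter-Fluor fluorescence in the same wells, reagent added 23 hr into compound treatment and incubated 1 hr at 37C. The 3T3 Gli1-Luc reporter cells (2,000/well) received conditioned medium after compound and ran 24 hr.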

[20] = qHTS assay to identify small molecule agonists of the estrogen receptor beta (ER-beta) signaling pathway - cell viability counter screen (AID 1259380); also: nearly all actives have a fitted effect of over 30% in size
Outline: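 Cytotoxicity is measured in parallel with the reporter screen: after 16 hr compound exposure at 37C and a 2 hr LiveBLAzer step, CellTiter-Glo is added to the same ER-beta-UAS-bla HEK293T wells and luminescence read after 30 min.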
% is scaled to controls: 0 for no effect and ±100 for the full control effect.

Estrogen receptor (Homo sapiens), sequence (P03372 whole entry, looked up): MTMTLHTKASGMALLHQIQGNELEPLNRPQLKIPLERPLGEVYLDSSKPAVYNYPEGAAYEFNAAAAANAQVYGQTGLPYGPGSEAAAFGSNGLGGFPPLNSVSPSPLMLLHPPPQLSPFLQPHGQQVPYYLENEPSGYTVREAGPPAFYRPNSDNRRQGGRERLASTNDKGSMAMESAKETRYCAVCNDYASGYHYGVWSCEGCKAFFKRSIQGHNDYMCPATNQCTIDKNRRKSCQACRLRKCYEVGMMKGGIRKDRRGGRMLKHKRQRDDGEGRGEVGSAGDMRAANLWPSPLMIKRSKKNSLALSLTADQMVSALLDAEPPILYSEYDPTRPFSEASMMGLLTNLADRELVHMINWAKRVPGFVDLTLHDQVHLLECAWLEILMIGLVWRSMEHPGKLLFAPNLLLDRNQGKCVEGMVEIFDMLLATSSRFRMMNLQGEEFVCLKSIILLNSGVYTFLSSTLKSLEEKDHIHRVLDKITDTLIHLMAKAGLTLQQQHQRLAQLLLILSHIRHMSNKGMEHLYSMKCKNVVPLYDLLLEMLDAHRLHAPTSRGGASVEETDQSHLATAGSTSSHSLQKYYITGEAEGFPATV
Estrogen receptor beta (Homo sapiens), sequence (Q92731 whole entry, looked up): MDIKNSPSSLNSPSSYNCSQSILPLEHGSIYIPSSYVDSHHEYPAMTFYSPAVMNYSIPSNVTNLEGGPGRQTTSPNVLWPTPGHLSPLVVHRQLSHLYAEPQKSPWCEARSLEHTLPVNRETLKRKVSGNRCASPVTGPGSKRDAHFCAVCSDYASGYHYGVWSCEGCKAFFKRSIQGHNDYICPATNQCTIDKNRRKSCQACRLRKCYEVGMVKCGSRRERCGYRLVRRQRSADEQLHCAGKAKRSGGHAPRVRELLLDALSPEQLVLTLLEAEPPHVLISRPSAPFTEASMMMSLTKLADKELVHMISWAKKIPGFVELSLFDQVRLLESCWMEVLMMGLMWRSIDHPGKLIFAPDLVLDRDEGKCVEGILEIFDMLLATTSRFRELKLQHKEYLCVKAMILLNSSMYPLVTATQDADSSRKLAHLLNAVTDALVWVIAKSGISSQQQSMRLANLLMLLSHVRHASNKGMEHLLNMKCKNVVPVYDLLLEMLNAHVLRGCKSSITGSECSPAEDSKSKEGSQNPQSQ
Androgen receptor (Homo sapiens), sequence (P10275 whole entry, looked up): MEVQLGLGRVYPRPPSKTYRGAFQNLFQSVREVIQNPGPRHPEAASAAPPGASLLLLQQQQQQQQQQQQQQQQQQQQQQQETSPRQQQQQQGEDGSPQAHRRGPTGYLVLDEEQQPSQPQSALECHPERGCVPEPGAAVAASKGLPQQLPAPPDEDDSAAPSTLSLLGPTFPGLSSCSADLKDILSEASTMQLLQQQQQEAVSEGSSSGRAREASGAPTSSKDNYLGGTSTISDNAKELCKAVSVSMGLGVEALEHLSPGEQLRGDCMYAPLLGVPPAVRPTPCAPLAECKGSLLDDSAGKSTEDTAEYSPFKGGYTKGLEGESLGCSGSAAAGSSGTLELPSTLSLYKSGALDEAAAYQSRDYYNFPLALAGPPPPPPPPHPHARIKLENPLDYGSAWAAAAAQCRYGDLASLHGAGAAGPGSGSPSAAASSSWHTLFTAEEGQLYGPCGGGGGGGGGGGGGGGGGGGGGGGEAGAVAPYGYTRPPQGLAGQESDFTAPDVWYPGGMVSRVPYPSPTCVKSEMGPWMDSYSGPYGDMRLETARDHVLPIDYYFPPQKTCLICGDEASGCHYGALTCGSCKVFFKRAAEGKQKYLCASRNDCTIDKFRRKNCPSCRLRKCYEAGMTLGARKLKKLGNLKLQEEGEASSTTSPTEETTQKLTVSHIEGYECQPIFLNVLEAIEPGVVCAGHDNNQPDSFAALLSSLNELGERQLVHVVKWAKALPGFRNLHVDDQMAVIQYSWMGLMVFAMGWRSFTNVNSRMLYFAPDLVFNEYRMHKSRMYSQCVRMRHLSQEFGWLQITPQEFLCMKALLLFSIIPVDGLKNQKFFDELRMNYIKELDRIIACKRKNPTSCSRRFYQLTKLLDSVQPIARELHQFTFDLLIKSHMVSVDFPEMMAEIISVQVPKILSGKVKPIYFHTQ

COC(=O)/C=C(/C)N
inactive: Potency [1] | Potency [2] | outcome [3] | Potency [4] | Potency [5] | Potency [6] | outcome [7] | Potency [8] | Potency [9] | outcome [10] | Potency [11] | Potency [12] | Potency [13] | outcome [14] | Potency [15] | outcome [16]

Cc1ncc(CO)c(CN)c1O
inactive: Potency [1] | Potency [2] | outcome [3] | Potency [4] | Potency [5] | outcome [17] | Potency [6] | outcome [7] | Potency [18] | Potency [19] | Potency [8] | Potency [9] | outcome [10] | Potency [11] | Potency [12] | Potency [20] | Potency [13] | outcome [14] | Potency [15] | outcome [16]

C[C@@H]1CN(c2c(F)c(F)c3c(=O)c(C(=O)O)cn(C4CC4)c3c2F)C[C@H](C)N1
inactive: cytotoxicity increase [1] -9.96% [at 15.8 µM] | activity change, negative = cytotoxicity [2] 13.3% [at 19 µM] | viability change, negative = cytotoxic [3] 2.13% [at 19 µM] | Potency [4] | outcome [17] | activity change, negative = inhibition [6] -5.53% [at 19 µM] | viability change, negative = cytotoxic [18] 6.74% [at 19 µM] | viability change, negative = cytotoxic [19] -0.257% [at 19 µM] | activity change, negative = inhibition [9] 7.04% [at 19 µM] | activity change, negative = cytotoxicity [12] 1.23% [at 19 µM] | activity change, negative = cytotoxicity [20] -0.431% [at 19 µM] | Potency [13] | activity change, negative = cytotoxicity [14] 0.873% [at 19 µM] | activation [15] -0.582% [at 19 µM] | cAMP activity change [16] -0.3% [at 18.9 µM]
